According to PubChem BioAssay AID488922 (Johns Hopkins Ion Channel Center, 2010):
The campaign covered roughly 310,000 compounds. About 3,800 (1.2%) were called active.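 Rule for the calls: active = ratio B-score over 3 SD below the library mean, with starting fluorescence within 5 SD of its mean; inactive = the rest, inconclusive results apart.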 Many of the other results were omitted from the sample, so actives are more common in it than they were.

biological target: Potassium channel subfamily K member 9 (Homo sapiens) (UniProt Q9NPC2); test: KCNK9 potassium channel inhibitors, primary screen, HEK293 cells, thallium flux (AID 488922); details: HEK293 KCNK9, FluxOR thallium flux fluorescence, at 10 µM; stronger effect = lower value;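 for B-score: negative B-score means less thallium flux so channel inhibition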
Sequence (Q9NPC2 whole entry, looked up): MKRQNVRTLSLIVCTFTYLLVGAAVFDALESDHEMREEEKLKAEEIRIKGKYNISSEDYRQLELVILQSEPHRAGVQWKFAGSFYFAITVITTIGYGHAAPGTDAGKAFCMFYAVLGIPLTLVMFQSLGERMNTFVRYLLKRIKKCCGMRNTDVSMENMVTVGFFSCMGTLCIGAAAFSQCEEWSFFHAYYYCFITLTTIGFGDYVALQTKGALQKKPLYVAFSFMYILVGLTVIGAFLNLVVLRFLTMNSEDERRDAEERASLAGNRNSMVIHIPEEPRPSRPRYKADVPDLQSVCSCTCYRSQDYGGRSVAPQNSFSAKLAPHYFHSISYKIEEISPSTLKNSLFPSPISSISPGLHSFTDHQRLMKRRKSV

| SMILES | B-score |
| --- | --- |
| Cc1cc2ccccn2c1C(=O)c1cccc(F)c1 | -13.4 (active) |
| CN(C)C(=O)c1ccc2c(c1)C1C3CCC(C3)C1C(c1ccccc1)N2 (centres undefined) | inactive |
| Cc1nonc1NC(=O)c1oc2ccccc2c1C | inactive |
| COc1cc(OC)cc(C(=O)OCC(=O)Nc2sccc2C(N)=O)c1 | inactive |
| CC1=C(N2CCN(c3ncccn3)CC2)CCC1=O | inactive |
| CCN(CC(=O)NCC(=O)Nc1cccc(C)c1C)Cc1ccccc1 | inactive |
| CC1(c2cccc([N+](=O)[O-])c2)CC(C)(C)N(C(=O)c2ccccc2)c2ccccc21 (centres undefined) | -7.5 (active) |
| CCCn1c(CCNc2nc(-c3ccc(OC)cc3)cs2)nc2ccccc21 | inactive |
| O=S(=O)(NCC1CCCO1)c1cnc(Cl)c(Cl)c1 (centres undefined) | inactive |
| Cc1ccc(S(=O)(=O)N2CCN(C(=O)c3ccc(-n4cncn4)c([N+](=O)[O-])c3)CC2)cc1 | inactive |
| CN1CCN(C2Cc3ccc(Cl)cc3Sc3ccc(F)cc32)CC1 (centres undefined) | inactive |
| Cc1ccc(OCCNC(=O)CN2C(=O)NC3(CCCC3)C2=O)cc1 | inactive |
| CCOc1c(OC)cccc1C(=O)NCC1(c2ccccc2)CCCC1 | inactive |
| COc1ccc(NC(=O)CN(C)C(=O)CC2CCCCC2)cc1 | inactive |
| CC1=NN(c2cccc(Cl)c2)C(=O)C12CC(C)=C(C)CS2 (centres undefined) | -11.1 (active) |
| O=C(Cc1ccc2c(c1)CCCC2)Nc1ccccc1Cl | inactive |
| Cc1nc2ccccc2c(=O)n1NC(=O)c1ccc(Cl)c([N+](=O)[O-])c1 | inactive |
| O=C(NCc1ccco1)c1nc(-c2ccccc2)n(-c2ccccc2)n1 | inactive |
| O=C(/C=C/NNC(=O)c1cccc(Br)c1)c1ccccc1 | -12.9 (active) |
| O=C(c1cc(Cl)cc(Cl)c1)N1CCC(=O)N(C(COCc2ccccc2)Cc2ccccc2)CC1 (centres undefined) | inactive |
| COc1ccc(C2CC(c3cccs3)=NN2C(=O)CSc2nncs2)cc1OC (centres undefined) | inactive |
| CC(C)(C)OC(=O)NNc1c2ccccc2nc2ccccc12 | inactive |
| Cc1cc(C)cc(OCC(=O)O/N=C(\N)Cc2ccc([N+](=O)[O-])cc2)c1 | inactive |

| SMILES | B-score |
| --- | --- |
| C[n+]1cc(-c2ccccc2)oc1-c1ccccc1 | inactive |
| COc1ccccc1NC(=O)C1CCCN1S(=O)(=O)c1ccc(Cl)cc1 (centres undefined) | inactive |
| O=C(NCCCO)c1cc2c([nH]c3ccccc32)c(-c2ccc(F)cc2)n1 | inactive |
| O=C(CSc1nc(-c2ccccc2)cs1)Nc1cccc([N+](=O)[O-])c1 | -7.08 (active) |
| COc1ccc(C(=O)Nc2ccccc2C(=O)NCc2ccco2)cc1 | inactive |
| CC(C)(C)n1nnnc1C(c1cccs1)N(Cc1cccnc1)CC1CCCO1 (centres undefined) | inactive |
| Cc1csc(/N=C/N(C)C)c1C#N | inactive |
| O=C(Nc1ccc(Br)c2cccnc12)c1ccc(Cn2cc([N+](=O)[O-])cn2)o1 | -12.7 (active) |
| COc1ccc(/C=N/NC(=O)c2ccccc2)cc1OS(=O)(=O)c1ccccc1 | inactive |
| CCOc1ccc(CN(Cc2ccco2)C(c2cccs2)c2nnnn2C(C)(C)C)cc1 (centres undefined) | -17 (active) |
| COc1ccc(C2NC(=O)N(C)C(C)=C2[N+](=O)[O-])cc1 (centres undefined) | inactive |
| O=C(/C=C/c1ccc([N+](=O)[O-])cc1)NCCSCc1ccco1 | inactive |
| CCC(c1nnnn1Cc1ccco1)N(CCc1ccccc1)Cc1cc2ccc(OC)cc2[nH]c1=O (centres undefined) | inactive |
| CCCCNS(=O)(=O)c1ccc2nc(SCC(=O)Nc3cc(C)cc(C)c3)[nH]c2c1 | inactive |
| COc1ccc(C2CC(c3cccs3)=NN2C(=O)CSc2nnc(N)s2)cc1OC (centres undefined) | inactive |
| CS(=O)(=O)N(CC(=O)Nc1ccc(Cl)c(Cl)c1)C1CCCCC1 | -7.01 (active) |
| CCC1CCCCN1C(=S)Nc1ccc(C(C)=O)cc1 (centres undefined) | inactive |
| O=C(Cc1ccc(S(=O)(=O)N2CCCC2)s1)NC1CCCCCC1 | inactive |
| COc1cccc(-c2cc(C(=O)N3CCN(c4ccccc4OC)CC3)no2)c1 | inactive |
| CCOc1ccc(NC(=O)N(CCC(C)C)C(C)c2ccco2)cc1 (centres undefined) | -7.13 (active) |
| COc1ccc(-c2cnc(SCCNC(=O)c3ccc4c(c3)OCO4)[nH]2)cc1 | inactive |
| COc1cccc(CNC(=O)C(=O)NCCC2CCCCN2S(=O)(=O)c2ccc(C)cc2)c1 (centres undefined) | inactive |
| Cc1ccc(-c2csc(-c3c[nH]c4ccccc34)n2)cc1 | inactive |

| SMILES | B-score |
| --- | --- |
| OCC[C@H]1C[C@H](O)[C@@H](O)[C@]2(CCCCO2)O1 | inactive |
| COc1cc(/C=C/C(=O)O)cc(S(=O)(=O)Nc2ccccc2C(=O)NCCc2ccccc2)c1OC | inactive |
| CC1(C)CC(=O)CC2(C1)NCC(c1ccccc1Cl)c1c2[nH]c2ccccc12 (centres undefined) | -14.9 (active) |
| CCCCCCCC1(C)NC(=O)N(CC(=O)Nc2cc(C)on2)C1=O (centres undefined) | inactive |
| COc1ccccc1/C=C/C(=O)NC1CC2CCC1C2 (centres undefined) | inactive |
| O=C(Nn1c(-c2ccc(Cl)cc2)nc2ccccc2c1=O)c1cccnc1Cl | inactive |
| C/C=N/N(c1ccccc1)c1ccccc1 | inactive |
| CC1CCN(C(=O)c2ccc(CSc3ccc(Cl)cc3)cc2)CC1 | -8.16 (active) |
| Cc1ccc(NC(=O)CN2CCCCC2)c2c1CC(C)(C)O2 | inactive |
| CC(C)CC(COCc1ccc(Cl)cc1)N1CCN(C(=O)c2ccc(C(F)(F)F)cc2)CCC1=O (centres undefined) | -8.19 (active) |
| CCCCn1c(N)c(N(CCOC)C(=O)c2cccc(S(=O)(=O)N(C)c3ccccc3)c2)c(=O)[nH]c1=O | inactive |
| S=c1nc2ccccc2c2nc(-c3cccnc3)[nH]n12 | inactive |
| COc1ccc(N2CCN(C3CCCCC3NS(=O)(=O)c3ccccc3)CC2)cc1 (centres undefined) | inactive |
| Cc1ccccc1-c1nc(CS(=O)(=O)CC(=O)NC(C)c2ccccc2)c(C)o1 (centres undefined) | inactive |
| COc1cnn(-c2ccc([N+](=O)[O-])cc2)c(=O)c1Cl | inactive |
| O=C(Cc1ccccc1)NCc1ccc(F)cc1 | inactive |
| N#Cc1c(NCCO)ccc([N+](=O)[O-])c1NCCO | inactive |
| CC(=O)Nc1ccc(SCC(=O)Nc2ccccc2Oc2ccccc2)cc1 | inactive |
| CSc1ccc(/C=C/C(=O)NC23CC4CC(CC(C4)C2)C3)cc1 | inactive |
| CCC(C)(C)n1nnnc1C(c1cccs1)N1CCN(c2nc3ccccc3s2)CC1 (centres undefined) | -9.04 (active) |
| O=C(OCCN1CCOCC1)C1(c2ccccc2)CCCCC1 | inactive |
| Cc1ccc(Cl)cc1NC(=S)N(CCN(C)C)Cc1cccs1 | inactive |
| CCOC(=O)c1cc2sccc2n1Cc1ccc(C#N)cc1 | -12.8 (active) |
